Bioassay records as filed in PubChem BioAssay.
Only some compounds are listed: those with a hit (about 7.5% of all), similar ones and a draw of the others.
Luc counter = Counterscreen for Luciferase (Kinase-Glo TM) Inhibition. Kinase-Glo luciferase, ATP luminescence, 8 min. Potency, µM (titrated, usually from 38.3 µM), for the others: at the highest dose activity change, negative = inhibition, actives largely listed as inhibitors. hit rate 0.28% among 200,000; note: % is set by controls: 0 for no effect and ±100 for the full control effect; nearly all actives have a fitted effect of over 60% in size
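Inhibition of Kinase-Glo luciferase light generation was assessed at 10 uM ATP in pH 7.2 imidazole buffer, with luminescence measured after eight minutes at ambient temperature.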
ELG1 genotoxic = qHTS screen for small molecules that induce genotoxicity in human embryonic kidney (HEK293T) cells expressing luciferase-tagged ELG1; AID 504466, 2011; hit rate 1.3% among 330,000; HEK293T ELG1-luciferase reporter, luminescence, 16 h; Potency, µM (top dose mostly 46 µM), inactives show top-dose activity change, positive = activation, actives largely listed as activators; note: % of control where 0% means no effect; nearly all actives have a fitted effect of over 60% in size
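Genotoxicity was scored as increased ELG1-luciferase reporter signal, measured by ONE-Glo luminescence (30 min, room temperature). Compound or vehicle exposure of the HEK293T reporter cells lasted 16 hr at 37°C.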
Rab9 promoter act = qHTS Assay for Rab9 Promoter Activators; Huh7 Rab9 promoter-luciferase reporter, luminescence, 24 h; Potency, µM (titrated, usually from 9.22 µM), for inactives: top-dose activation, negative = inhibition, hits mostly activators; hit rate 2.8% among 320,000; note: % of control where 0% means no effect; nearly all actives have a fitted effect of over 60% in size
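Rab9 promoter-driven luciferase in stably transfected Huh7 cells; 1500 cells/well rested 2 h, exposed to compound in DMSO for 24 h at 37 °C, 5% CO2. Luminescence read 10 min after adding luciferase reagent at ambient temperature.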
SMN2 splice enh = qHTS Assay for Enhancers of SMN2 Splice Variant Expression | HEK293 SMN2-luciferase splicing reporter, luminescence, 30-36 h | Potency, µM (top dose mostly 46.1 µM), inactives show at the highest dose activity change, positive = activation, usual class: activators | hit rate 2.8% among 210,000 | AID 1458, 2008; note: % of control where 0% means no effect; nearly all actives have a fitted effect of over 55% in size
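HEK293 cells carry an SMN2 […]–luciferase reporter in which exon 7 inclusion puts luciferase in frame. Cells were plated 10-12 h before compound addition, then incubated 30-36 h at 37C. ONE-Glo luminescence was read; sodium butyrate at 4.5 mM final served as control.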
FLuc counter = qHTS profiling assay for firefly luciferase inhibitor/activator using purifed enzyme and Km concentrations of substrates (counterscreen for miR-21 project); Luciferin 4-monooxygenase (Photinus pyralis), P08659; purified FLuc, Km substrates, luminescence inhibition; Potency, µM (top dose mostly 57.5 µM), for the others: at the top dose activity change, negative = inhibition, actives largely listed as inhibitors; hit rate 6.9% among 360,000; AID 588342, 2011;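 note: plate controls were vehicle for no effect and reference inhibitor for full effect; nearly all actives have a fitted effect of over 55% in size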
Target sequence (P08659 whole entry, looked up): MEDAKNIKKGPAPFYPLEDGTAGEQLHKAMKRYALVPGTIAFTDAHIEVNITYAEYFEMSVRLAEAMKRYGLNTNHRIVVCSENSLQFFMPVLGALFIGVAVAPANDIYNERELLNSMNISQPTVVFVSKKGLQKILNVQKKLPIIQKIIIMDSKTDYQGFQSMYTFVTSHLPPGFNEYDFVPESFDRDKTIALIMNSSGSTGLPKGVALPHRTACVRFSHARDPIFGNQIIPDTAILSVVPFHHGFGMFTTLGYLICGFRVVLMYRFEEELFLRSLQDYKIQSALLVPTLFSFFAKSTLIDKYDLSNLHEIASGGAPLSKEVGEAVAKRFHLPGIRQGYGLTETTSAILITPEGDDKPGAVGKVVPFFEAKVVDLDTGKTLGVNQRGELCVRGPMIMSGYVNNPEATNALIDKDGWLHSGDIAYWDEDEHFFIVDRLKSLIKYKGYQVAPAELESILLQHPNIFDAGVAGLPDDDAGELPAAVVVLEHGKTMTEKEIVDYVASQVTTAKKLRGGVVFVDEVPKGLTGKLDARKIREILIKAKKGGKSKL
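Biochemical qHTS of compounds, final roughly 60 µM downward over six points, against 10 nM purified firefly luciferase using Km concentrations of substrates (10 uM D-luciferin, 10 uM ATP) in Tris acetate pH 7.5 buffer; luminescence output.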
NPC1 promoter act = qHTS Assay for NPC1 Promoter Activators; Potency, µM (top dose mostly 9.22 µM), without a hit: at the highest dose activation, usual class: activators; hit rate 2.4% among 320,000; Huh7 NPC1 promoter luciferase reporter, 24 h; note: % of control where 0% means no effect; nearly all actives have a fitted effect of over 60% in size
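Cells: Huh7 expressing luciferase under the NPC1 promoter, 1500/well. Seeded 2 h, compound added, incubated 24 h at 37 °C. Luciferase reagent, 10 min ambient, then luminescence.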
* = called active by the depositor; ? = inconclusive; / = no result given; ! = not active in a repeat; [ ] = dose if it differs, or a comment. Calls come from the whole dose curve; as a rule, active = well fitted curve in the direction sought with a large enough effect; inconclusive = small, poorly fitted or top-dose-only effect, or another doubt; inactive = no such curve, though single readings can be large; an effect the other way counts as inactive or inconclusive. Potency is the fitted concentration of half-maximal effect.

SMILES	Luc counter	ELG1 genotoxic	Rab9 promoter act	SMN2 splice enh	FLuc counter	NPC1 promoter act
COc1ccc(S(=O)(=O)Nc2ccc(N3CCOCC3)cc2)cc1	/	-4.2%	1.2%	/	0.6%	0.5%
COc1cccc(C(=O)Nc2cc3c(cc2C(C)=O)OCCO3)c1	0.9%	3.7%	-0.1%	29.4%	5.36µM*	0.1%
O=C(N/N=C/c1cccc(Oc2ccccc2)c1)c1ccccc1F	/	?	21.3%	/	16.9µM*	-4.7%
O=C(/C=C/c1c(Cl)cccc1Cl)Nc1ccncc1	14.5%	?	?	-22.1%	3.01µM*	26.3%
Cc1cc(NC(=O)Nc2ccccc2F)ccc1Br	/	?	1.26µM*	/	2.39µM*	1.41µM*
CC1CCc2nc(/C(C#N)=C/c3ccncc3)sc2C1 (stereo not given)	0.9%	?	3.16µM*	17.8µM*	9.53µM*	2.82µM*
C/C(=N\NC(=O)C1CC1)c1ccc(NC(=O)c2ccc(Br)o2)cc1	-7.9%	?	12.1%[1.84 µM]	22.3%	-3.7%	?
CSc1ccccc1-c1nnc(-c2ccccc2)o1	?	?	3.16µM*	11.2µM*	3.38µM*	19.8%
CCCCc1c(O)n(-c2ccccc2)[nH]c1=O	0.1%[39.9 µM]	/	/	/	/	/
CN(C)CCCNc1ncnc2c1cnn2-c1ccccc1	-2.2%	?	29.9%	5.1%	?	17.4%
CCOC(=O)c1c(NC(=O)CSc2cn(CCNC(=O)c3ccc(OC)c(OC)c3)c3ccccc23)sc2c1CCC2	/	/	/	-0.7%	-2.0%	/
O=C(NCCCc1nc2ccccc2n1Cc1ccccc1Cl)c1ccco1	/	/	/	-10.7%	-6.2%	/
CCOC(=O)/C(C#N)=C\c1ccc(CC)s1	-2.7%	?	-10.6%	-8.5%	10.7µM*	24.7%
COc1ccc2nc(NC(=O)CNS(=O)(=O)c3cccs3)sc2c1	0.6%	1.1%	-6.5%	-4.8%	?	2.4%
O=C(Nc1ccc(N2CCCCC2)c(Cl)c1)c1ncn[nH]1	1.1%	?	23.5%	/	6.01µM*	?
Cc1c(C(=O)N(Cc2ccco2)Cc2ccccc2Cl)oc2ccc(F)cc12	/	/	/	-7.9%	-12.0%	/
Cc1cc(CNC(=O)c2ccc3nc(Cc4ccccc4F)oc3c2)nn1C	/	?	3.16µM*	/	10.7µM*	2.82µM*
CNC(=S)NNc1nncc2ccccc12	0.9%	4.6%	-2.4%	22.0%	-0.1%	-2.1%
Cc1ccc(NCC(=O)c2ccccc2)cc1Cl	-7.3%	15.7%	-3.2%	17.8µM*	?	-3.4%
CCCn1nnc(NC(=O)c2ccc(-c3cccc(Cl)c3)o2)n1	-4.2%	11.3%	?	6.6%	16.9µM*	29.2%
COc1ccc(CCNC(=O)C2CC(O)CN2S(=O)(=O)c2ccc(Cl)cc2)cc1OC (stereo not given)	/	0.7%	/	/	/	/
OCc1nc2ccccc2n1C/C=C/c1ccccc1	-1.6%	-3.4%	-7.2%	-29.0%	-8.4%	0.7%
CCCCC(=O)Nc1nc2ccc(C(=O)OC)cc2s1	-2.3%	?	2.24µM*	?	?	?
CCCCc1ccc(-c2nc(-c3ccncc3)no2)cc1	-6.8%	23.1µM*	0.355µM*	12.6µM*	1.9µM*	0.447µM*
O=C(CNC(=O)c1ccc(F)cc1)c1ccc(Cl)cc1	/	?	1.58µM*	/	9.53µM*	3.98µM*
C=CCOc1ccc2nc(NC(=O)OC)[nH]c2c1	-3.5%	9.2µM*	-2.1%	11.2µM*	?	6.9%
NS(=O)(=O)c1cccc(NC(=O)/C=C/c2cccs2)c1	-4.2%	16.9%	?	?	7.57µM*	?
COc1cccc(-c2noc(-c3cc(C(C)C)[nH]n3)n2)c1OC	/	/	/	/	16.9µM*	/
